Assay results: PubChem BioAssay (NCATS)
Values joined by “and” are separate entries in the source; they are usually repeats but may differ in a detail not shown here. Equal entries are not always repeated. Results filed as inconclusive are left out. Active and inactive are the calls of the source. Unless noted, calls follow the shape of the dose curve; as a rule, active = well fitted curve in the direction sought with a large enough effect; inconclusive = small, poorly fitted or top-dose-only effect, or another doubt; inactive = no such curve, though single readings can be large; an effect the other way counts as inactive or inconclusive.

Legend:
[1] = Cell Viability - BJ (AID 421; calls by dose curve;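 also: potency is read from the fitted curve at half-maximal effect; cells exposed to compound for 40 hours at 37 °C before readout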); conditions: BJ fibroblast viability, qHTS
How it was run: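 Normal human BJ foreskin fibroblasts, 1500/well in complete medium, treated 40 hr at 37 °C. Cellular ATP by CellTiter-Glo luminescence; normalized to DMSO and 100 uM tamoxifen, AC50 from Hill fit.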

[2] = Cellular Toxicity (caspase-3) HepG2 (AID 654); conditions: HepG2 caspase-3 activation, luminescence, 0% = DMSO only, 100% = tamoxifen; series mostly up to 92.2 µM;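 also: cells exposed to compound for 16 hours before reading; 0% = DMSO alone and 100% = caspase signal from 100 µM tamoxifen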
How it was run: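 HepG2 cells (1500/well) in complete medium were treated with compounds for 16 hr at 37 °C. Caspase-3/7 activity was then read as luminescence from peptide-aminoluciferin cleavage. AC50 came from Hill fits, normalized to DMSO and 100 uM tamoxifen.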

[3] = Cellular Toxicity (caspase-3) BJ (AID 658); conditions: BJ fibroblasts, luminescence, normalized: DMSO 0%, staurosporine 100%; series mostly up to 91.7 µM
How it was run: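 Luminescent aminoluciferin-substrate cleavage reports caspase 3/7 activity in normal human BJ fibroblasts after 16 hr compound exposure at 37 °C. Normalized to DMSO (basal) and 10 uM staurosporine (100%); AC50 from Hill fit of concentration-response.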

[4] = Cellular Toxicity (caspase-3) MRC-5 (AID 659); conditions: MRC-5 cells, luminescence, normalized: DMSO 0%, 10 µM staurosporine 100%; series mostly up to 91.7 µM
How it was run: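 Luminescence from caspase-cleaved aminoluciferin substrate (Caspase-Glo 3/7, 1 hr RT) reports caspase 3/7 activity in MRC-5 lung fibroblasts after 16 hr compound exposure. Normalized to DMSO basal and 10 uM staurosporine as 100%; AC50 from Hill fits.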

[5] = Cellular Toxicity (caspase-3) Hek293 (AID 664); conditions: HEK293 caspase-3 activation, DMSO = 0%, 100 µM tamoxifen = 100%; at 92.2 µM (top of the series);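 also: cells exposed to compound for 16 h at 37 °C before readout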
How it was run: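 HEK293 cells were exposed to compounds in complete medium for 16 hr at 37 °C, then caspase-3/7 activity was read by Caspase-Glo 3/7 luminescence after 20 min at room temperature. Data normalized to DMSO and 100 uM tamoxifen; AC50 from Hill fits.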

[6] = Cellular Toxicity (caspase-3) N2a (AID 665); conditions: N2a cells, luminescence, normalized: DMSO 0%, 10 µM staurosporine 100%; series mostly up to 92.2 µM;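 also: compound exposure lasted 16 h at 37 °C before readout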
How it was run: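 Mouse N2a neuroblastoma cells (1500/well) were treated with compounds for 16 h at 37 °C, then caspase-3/7 activity was read by Caspase-Glo luminescence after 1 h at room temperature. Data were normalized to DMSO and 10 uM staurosporine; AC50 from Hill fits.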

[7] = Cellular Toxicity (caspase-3) NIH 3T3 (AID 666); conditions: NIH 3T3 caspase-3 activation, apoptosis/toxicity; series mostly up to 92.2 µM;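 also: caspase signal read after 16 h compound exposure; 0% = DMSO basal and 100% = 100 µM tamoxifen stimulation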
How it was run: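 Mouse NIH 3T3 fibroblasts (1000 cells/well) were treated with compound for 16 hr at 37°C in complete medium; caspase-3/7 activity was read by Caspase-Glo luminescence. Normalized to DMSO and 100 uM tamoxifen; AC50 from Hill fits.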

[8] = Cell Viability - LYMP2-001 (AID 921); conditions: LYMP2-001 lymphoblastoid cell viability; series mostly up to 92.2 µM;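 also: 0% = DMSO only and full inhibition = tetraoctylammonium bromide control wells; nearly all actives have a fitted effect of over 70% in size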
How it was run: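 Human lymphoblastoid LYMP2-001 cells, 2500 per well, in complete medium, treated 24 h at 37 C. Viability from cellular ATP by CellTiter-Glo luminescence; AC50 from Hill-equation fits of qHTS concentration-response.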

[9] = MultiTox-Fluor Cytotoxicity Assay - LYMP1-001 - Dead Cells (AID 946); conditions: LYMP1-001 lymphoblastoid cells, dead-cell protease fluorescence; series mostly up to 92.2 µM;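 also: 0% = DMSO and 100% = tetraoctylammonium bromide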
How it was run: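 LYMP1-001 lymphoblastoid cells (2500/well) treated 16 h at 37 C. Dead-cell protease cleavage of bis-AAF-R110 read at Ex/Em 485/520. Normalized to DMSO and 15 uM tetraoctylammonium bromide; AC50 from Hill fits.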

[10] = MultiTox-Fluor Cytotoxicity Assay - LYMP1-002 - Live Cells (AID 955); conditions: LYMP1-002 lymphoblastoid live-cell protease fluorescence viability; series mostly up to 46.1 µM; also: % is scaled to controls: 0 for no effect and ±100 for the full control effect
How it was run: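 Human lymphoblastoid LYMP1-002 cells, 2500/well in complete medium, rested 5 hr at 37 C, then exposed to compounds for 16 hr at 37 C. Live-cell protease cleavage of GF-AFC read by fluorescence (Ex/Em 405/510) after 60 min at room temperature; AC50 from Hill fits.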

[11] = MultiTox-Fluor Cytotoxicity Assay - LYMP1-003 - Dead Cells (AID 961); conditions: LYMP1-003 lymphoblastoid cells, dead-cell protease fluorescence; series mostly up to 92.2 µM;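 also: 0% = DMSO and 100% = tetraoctylammonium bromide; nearly all actives have a fitted effect of over 70% in size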
How it was run: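 LYMP1-003 human lymphoblastoid cells (2500/well) exposed to compound 16 h at 37 C in complete medium; dead-cell protease read with bis-AAF-R110 fluorescence (Ex/Em 485/520) after 60 min at room temperature. Normalized to DMSO and 15 uM tetraoctylammonium bromide; AC50 from Hill fit.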

[12] = MultiTox-Fluor Cytotoxicity Assay - LYMP1-003 - Live Cells (AID 962); conditions: LYMP1-003 lymphoblastoid cells, MultiTox-Fluor live-cell protease fluorescence; series mostly up to 92.2 µM;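 also: 0% = DMSO only and full loss = 92 µM tetraoctylammonium bromide; cytotoxic hits lower the live-cell protease signal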
How it was run: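 LYMP1-003 human lymphoblastoid cells (2500/well) in complete medium were preincubated 5 hr at 37 C, then exposed to compounds for 16 hr at 37 C. Live-cell protease cleavage of GF-AFC read by fluorescence (Ex/Em 405/510); AC50 from Hill fits.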

[13] = Cell Viability - LYMP2-021 (AID 974); conditions: LYMP2-021 lymphoblastoid cells viability; series mostly up to 92.2 µM;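 also: compound exposure lasts 24 hours at 37 °C; % is scaled to controls: 0 for no effect and ±100 for the full control effect; nearly all actives have a fitted effect of over 55% in size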
How it was run: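 Human lymphoblastoid cells (2500/well) were preincubated 5 hr at 37 C, then exposed to compounds for 24 hr at 37 C in complete medium. Intracellular ATP was read by CellTiter-Glo luminescence; AC50 came from Hill-equation fits of concentration-response data.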

[14] = Cell Viability - LYMP2-025 (AID 976); conditions: LYMP2-025 lymphoblastoid cell viability; series mostly up to 92.2 µM;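 also: plate controls were DMSO only for no effect and tetraoctylammonium bromide control for full effect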
How it was run: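 Human lymphoblastoid LYMP2-025 cells (2500/well) were pre-incubated 5 hr at 37 C, then treated with compounds for 24 hr at 37 C in complete medium. Viability was read as intracellular ATP by CellTiter-Glo luminescence; AC50 from Hill fits.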

[15] = Cell Viability - LYMP2-006 (AID 978); conditions: LYMP2-006 lymphoblastoid cell viability, qHTS; series mostly up to 92.2 µM; also: % is scaled to controls: 0 for no effect and ±100 for the full control effect; nearly all actives have a fitted effect of over 60% in size
How it was run: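 Human lymphoblastoid cells (LYMP2-006), 2500/well in complete medium, were treated with compound for 24 hr at 37 C. Cellular ATP was read by CellTiter-Glo luminescence after 30 min, and AC50 values came from Hill-equation fits of concentration-response data.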

[16] = Cell Viability - LYMP1-002 - Assay at 24 hr (AID 993); conditions: LYMP1-002 lymphoblastoid cells viability; series mostly up to 92.2 µM; also: % is scaled to controls: 0 for no effect and ±100 for the full control effect
How it was run: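 Human lymphoblastoid LYMP1-002 cells, 2500/well in complete medium, were treated with compounds for 24 h at 37 C; intracellular ATP was read by CellTiter-Glo luminescence. AC50 values came from Hill-equation fits of qHTS concentration-response data.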

[17] = Cell Viability - LYMP1-002 - Assay at 40 hr (AID 994); conditions: LYMP1-002 lymphoblastoid cell viability; series mostly up to 92.2 µM;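 also: 0% = DMSO only and full inhibition = 92 µM tetraoctylammonium bromide; nearly all actives have a fitted effect of over 60% in size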
How it was run: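 Human lymphoblastoid cells, 2500/well in complete medium, were preincubated 5 hr at 37 C, then exposed to compounds for 40 hr at 37 C. Intracellular ATP was read by CellTiter-Glo luminescence after 30 min at room temperature; AC50 from Hill-equation fits.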

[18] = qHTS Assay for Identification of Small Molecule Inducers of Hypoxia Response (AID 2120; active = well fitted curve in the direction sought with a large enough effect in the signal ratio, with a control signal flat, not every such curve was filed as active; the % refers to the signal ratio; also: 0% is about no effect); conditions: hypoxia response reporter cells, beta-lactamase ratio readout; series mostly up to 104 µM
How it was run: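 HRE-beta-lactamase reporter in CellSensor HRE-bla ME-180 cells, 2500 cells/well in Opti-MEM with 0.5% dialyzed FBS; compounds tested as titration series, 17 h at 37 degrees C. CCF4 substrate 2.5 h at room temperature; AC50 from 460/530 nm ratio.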

[19] = biological target: Peroxisome proliferator-activated receptor alpha (Homo sapiens) (UniProt Q07869); experiment: qHTS assay for small molecule agonists of the peroxisome proliferator-activated receptor alpha (PPARalpha) signaling pathway (AID 651778); conditions: PathHunter PPARalpha complementation, chemiluminescence, 6 h; stronger effect = higher value; also: % of control where 0% means no effect
Chain of Peroxisome proliferator-activated receptor alpha (Homo sapiens) (Q07869 whole entry, looked up): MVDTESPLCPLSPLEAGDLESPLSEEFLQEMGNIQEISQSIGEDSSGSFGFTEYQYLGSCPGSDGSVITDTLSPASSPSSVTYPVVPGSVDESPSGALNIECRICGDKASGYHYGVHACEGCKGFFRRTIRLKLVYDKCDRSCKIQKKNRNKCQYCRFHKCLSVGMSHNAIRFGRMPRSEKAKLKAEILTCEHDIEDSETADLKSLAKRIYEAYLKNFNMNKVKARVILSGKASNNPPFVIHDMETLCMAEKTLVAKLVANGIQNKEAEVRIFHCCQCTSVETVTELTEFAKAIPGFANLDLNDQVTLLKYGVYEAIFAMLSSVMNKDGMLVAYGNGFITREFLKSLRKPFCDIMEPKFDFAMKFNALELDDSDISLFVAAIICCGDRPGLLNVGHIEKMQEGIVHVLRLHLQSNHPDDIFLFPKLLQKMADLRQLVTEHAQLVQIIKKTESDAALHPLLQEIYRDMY
How it was run: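 Cells plated at 2,000/well and held overnight at 37 C, 5% CO2, then compound added by pin tool for 6 hr; after PathHunter detection reagent and 60 min at room temperature, chemiluminescence from enzyme complementation was read.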

[20] = qHTS assay for cell viability of the p53RE-bla HCT-116 cell line (AID 743292); conditions: p53RE-bla HCT-116 viability, ATP luminescence, 16 h; series mostly up to 95 µM; also: % is scaled to controls: 0 for no effect and ±100 for the full control effect; nearly all actives have a fitted effect of over 55% in size
How it was run: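 Quantitative high-throughput format: compounds in DMSO were pinned onto p53RE-bla HCT-116 cells (4,000/well) and incubated 16 h at 37 C. Total intracellular ATP, read by CellTiter-Glo luminescence, reflects viable cell number.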

O=C(O)CBr
inactive: Potency [1] > 92 µM | outcome [2] | outcome [3] | outcome [4] | caspase-3 activation [5] 2.72% | outcome [6] | Potency [7] | Potency [8] | outcome [9] | outcome [10] | Potency [11] | outcome [12] | Potency [13] | Potency [14] | Potency [15] | Potency [16] | Potency [17] | Potency [18] | max response [19] 2.06% | Potency [20]

CCCCC#N
inactive: Potency [1] > 92 µM | outcome [2] | outcome [3] | outcome [4] | caspase-3 activation [5] -1.9% | outcome [6] | Potency [7] | Potency [8] | outcome [9] | outcome [10] | Potency [11] | outcome [12] | Potency [13] | Potency [14] | Potency [15] | Potency [16] | Potency [17] | Potency [18] | max response [19] -3.73% | Potency [20]

COC(=O)Nc1nc2ccccc2[nH]1
inactive: Potency [1] > 92 µM | outcome [2] | outcome [3] | outcome [4] | caspase-3 activation [5] -4.59% | outcome [6] | Potency [7] | outcome [10] | Potency [11] | outcome [12] | Potency [13] | Potency [14] | Potency [15] | Potency [16] | Potency [18] | max response [19] -5.67% and 0.607% | Potency [20]

O=C(O)C(Cl)Br (configuration not stated)
inactive: Potency [1] > 92 µM | outcome [2] | outcome [3] | outcome [4] | caspase-3 activation [5] 0.0973% | outcome [6] | Potency [7] | Potency [8] | outcome [9] | outcome [10] | Potency [11] | outcome [12] | Potency [13] | Potency [14] | Potency [15] | Potency [16] | Potency [17] | Potency [18] | max response [19] -0.46% | Potency [20]

O=Cc1ccc(Cl)cc1Cl
inactive: Potency [1] > 92 µM | outcome [2] | outcome [3] | outcome [4] | caspase-3 activation [5] -1.13% | outcome [6] | Potency [7] | Potency [8] | outcome [9] | outcome [10] | Potency [11] | outcome [12] | Potency [13] | Potency [14] | Potency [15] | Potency [16] | Potency [17] | Potency [18] | max response [19] -4.79% | Potency [20]

Clc1ccc(Cl)c(Cl)c1
inactive: Potency [1] > 92 µM | outcome [2] | outcome [3] | outcome [4] | caspase-3 activation [5] 0.169% | outcome [6] | Potency [7] | Potency [8] | outcome [9] | outcome [10] | Potency [11] | outcome [12] | Potency [13] | Potency [14] | Potency [15] | Potency [16] | Potency [17] | Potency [18] | max response [19] -1.44% and -3.32% | Potency [20]

CC[N+](=O)[O-]
inactive: Potency [1] > 92 µM | outcome [2] | outcome [3] | outcome [4] | caspase-3 activation [5] 3.71% | outcome [6] | Potency [7] | Potency [8] | outcome [9] | outcome [10] | Potency [11] | outcome [12] | Potency [13] | Potency [14] | Potency [15] | Potency [16] | Potency [17] | Potency [18] | max response [19] 1.55% | Potency [20]
